Inconclusive results are not listed. Calls of active or inactive are those of the source. Rule for the calls, unless noted: active = hit-call score of the fitted dose curve at least 0.9, where 1 is the maximum; inactive = score below 0.9.
Columns and labels:
[1] = UKN5_HCS_SBAD2_neurite_outgrowth: University of Konstanz (UKN) Leist Lab Neurite Outgrowth Assay in human iPSC-derived immature Dorsal Root Ganglia Neurons (UKN5) (AID 2284070); conditions: actives raise or lower the signal
Method in brief: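 Thaw, seed on Matrigel (100.000 cells/cm2), dose 1 h later; at 23 h live-stain with H-33342 and calcein-AM for 60 min; image at 24 h. Neurite area fitted bidirectionally vs DMSO.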

[2] = CCTE_Shafer_MEA_dev_AB: CCTE's Alamar Blue Assay for Cytotoxicity in the Neural Network Formation Assay, Shafer Lab (AID 2284083; active = hit-call score of the fitted dose curve at least 0.9, where 1 is the maximum;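 note: resazurin reduction fluorescence as viability of cultured neurons; twelve days of exposure from plating with re-dosing on DIV 5 and 9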)
Method in brief: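 Cytotoxicity companion to the developmental MEA: primary rat cortical neurons, 12-day exposure starting day 0, compound refreshed DIV 5 and 9; resazurin fluorescence, fitted against DMSO vehicle.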

[3] = CCTE_Shafer_MEA_dev_mutual_information_norm: CCTE's Neural Network Formation Assay for Mutual Information Normalization, Shafer Lab (AID 2284091)
Method in brief: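 Shared information across electrodes, tracked on days 5, 7, 9 and 12 of network development and collapsed as trapezoidal area under the curve. Rat cortical cultures were treated continuously from plating, with treatment renewed at feeds on DIV 5 and 9; DMSO baseline, negative-direction fit.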

[4] = CCTE_Shafer_MEA_dev_correlation_coefficient_mean: CCTE's Neural Network Formation Assay for Mean Correlation Coefficient, Shafer Lab (AID 2284093);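 note: well mean pairwise spike train correlation integrated as AUC over recording days 5 to 12; potency fitted for loss of correlation relative to DMSO vehicle wells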
Method in brief: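 Extracellular firing from rat cortical networks on 48-well MEAs, DMSO-referenced, negative fitting direction. Compound present from plating to DIV12; mean pairwise correlation per well integrated over DIV5–12 recordings by trapezoidal AUC.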

[5] = UKN2_HCS_IMR90_neural_migration: University of Konstanz (UKN) Leist Lab Neural Crest Cell Migration Assay in human induced IMR90 Pluripotent Stem Cells (UKN2) (AID 2284204); conditions: actives raise or lower the signal
Method in brief: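 High-content imaging of calcein-AM and Hoechst stained cells quantifies migration into a stopper-defined gap after 24 h compound exposure. Neural crest cells from IMR90 iPSC migrated 24 h in EGF/FGF N2-S medium before dosing; DMSO baseline.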

[6] = UKN4_HCS_LUHMES_neurite_outgrowth: University of Konstanz (UKN) Leist Lab Neurite Outgrowth Assay in human LUHMES cells (UKN4) (AID 2284206); conditions: actives raise or lower the signal
Method in brief: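 Human LUHMES cells were differentiated for two days, replated and treated with chemicals for 24 h. Neurite outgrowth was quantified as calcein-stained neurite area by HCS imaging, fitted bidirectionally relative to DMSO.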

[7] = IUF_NPC1b_proliferation_BrdU_72hr: Leibniz Research Institute for Environmental Medicine (IUF) 72-hour Neural Progenitor Cell Bromodeoxyuridine (BrdU) Proliferation Assay (NPC1b) (AID 2284207)
Method in brief: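 Human fetal cortex-derived (GW 16-19) neural progenitor spheres, 0.25-0.35 mm, one per well in EGF/FGF proliferation medium, exposed to compound for 72 h at 37C, pH 7.2-7.6. BrdU incorporation over the final 16 h read by luminescence ELISA, relative to DMSO.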

[8] = IUF_NPC1a_proliferation_area_72hr: Leibniz Research Institute for Environmental Medicine (IUF) 72-hour Neural Progenitor Cell Proliferation Area Assay (NPC1a) (AID 2284208)
Method in brief: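 Proliferation is scored as sphere area gain in primary human fetal neural progenitors treated for 72 h in EGF/FGF-containing medium. Viability, LDH and BrdU readouts come from the same wells.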

[9] = IUF_NPC1_viability_72hr: Viability Assessment at 72 hours in the Leibniz Research Institute for Environmental Medicine (IUF) Neural Progenitor Cell Proliferation Assay (NPC1) (AID 2284209)
Method in brief: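 Spheres of primary human neural progenitors were plated singly in proliferation medium and treated for 72 h. Mitochondrial reduction of resazurin was then measured by fluorescence and analysed against DMSO controls.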

[10] = UKN4_HCS_LUHMES_cell_viability: Viability Assessment in the University of Konstanz (UKN) Leist Lab Neurite Outgrowth Assay in human LUHMES cells (UKN4) (AID 2284232)
Method in brief: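 Cells switched to differentiation medium at day 0, replated on day 2 in medium lacking cAMP and GDNF, and compound-treated once attached. Live staining began 23.5 h later, imaging followed at 24 h.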

[11] = UKN2_HCS_IMR90_cell_viability: Viability Assessment in the University of Konstanz (UKN) Leist Lab Neural Crest Cell Migration Assay in human induced IMR90 Pluripotent Stem Cells (UKN2) (AID 2284233);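 note: cells exposed to compound for 24 h after a 24 h migration phase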
Method in brief: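 After calcein-AM/Hoechst staining, viability is quantified by high-content fluorescence imaging, relative to DMSO, in iPSC (IMR90)-derived neural crest cells. Exposure lasts 24 h, starting after a 24 h migration period on PLO/laminin/fibronectin coating.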

[12] = IUF_NPC2c_oligodendrocyte_migration_120hr: Leibniz Research Institute for Environmental Medicine (IUF) 120-hour Neural Progenitor Cell Migration Assay for Oligodendrocyte Migration (NPC2c) (AID 2284297);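 note: O4-positive oligodendrocyte migration distance divided by radial glia migration distance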
Method in brief: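 Primary hNPC spheres migrating on extracellular matrix, exposed five days to a 7-point dilution series with solvent control. Oligodendrocyte migration was scored by high-content imaging of O4 immunostaining and expressed relative to radial glia distance.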

[13] = IUF_NPC2a_radial_glia_migration_120hr: Leibniz Research Institute for Environmental Medicine (IUF) 120-hour Neural Progenitor Cell Migration Assay for Radial Glia Migration (NPC2a) (AID 2284298)
Method in brief: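 In this multiplexed test, fetal hNPC spheres migrate radially on poly-D-lysine/laminin in N2 medium (37C, 5% CO2, pH 7.2-7.6) under continuous compound exposure over five days. Migration is scored at 120 h from automated Hoechst nuclear imaging.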

[14] = IUF_NPC2a_radial_glia_migration_72hr: Leibniz Research Institute for Environmental Medicine (IUF) 72-hour Neural Progenitor Cell Migration Assay for Radial Glia Migration (NPC2a) (AID 2284299)
Method in brief: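 Single 0.3 mm neurospheres were plated per well in N2 differentiation medium and exposed from the start of differentiation. After 72 hours, brightfield images were taken and radial glia migration from the sphere core edge was measured manually in four directions, averaged per well.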

[15] = IUF_NPC2b_neuronal_migration_120hr: Leibniz Research Institute for Environmental Medicine (IUF) 120-hour Neural Progenitor Cell Migration Assay for Neuron Migration (NPC2b) (AID 2284300)
Method in brief: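 Neurons identified by TUBB3 immunostaining and Hoechst nuclei; migration distance measured automatically on fixed wells at 120 h, normalized to glia migration. Exposure spanned five days of differentiation in N2 medium, seven test concentrations.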

[16] = IUF_NPC3_neuronal_differentiation_120hr: Leibniz Research Institute for Environmental Medicine (IUF) 120-hour Neuronal Differentiation Assay (NPC3) (AID 2284301)
Method in brief: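 Value is percent TUBB3-positive neurons among Hoechst-stained nuclei in the migration area, scored by trained CNN after 120 h differentiation. Primary hNPC spheres on poly-D-lysine/laminin, N2 medium, continuous dosing from day 0, half-refeed day 3; DMSO reference.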

[17] = IUF_NPC4_neurite_length_120hr: Leibniz Research Institute for Environmental Medicine (IUF) 120-hour Neuronal Morphology Assay for Neurite Length (NPC4) (AID 2284302)
Method in brief: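 Neurite length, the mean in um across TUBB3-stained neurons, is derived by skeletonization of high-content images after 120 h differentiation. Compound exposure, 7 concentrations plus solvent control, ran from plating of hNPC spheres on poly-D-lysine/laminin, with medium half-replaced on day 3.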

[18] = IUF_NPC4_neurite_area_120hr: Leibniz Research Institute for Environmental Medicine (IUF) 120-hour Neuronal Morphology Assay for Neurite Area (NPC4) (AID 2284305; active = hit-call score of the fitted dose curve at least 0.9, where 1 is the maximum)
Method in brief: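 Neurite area (pixels, nuclei excluded) of TUBB3-positive neurons from hNPC spheres differentiating 5 days under continuous exposure at 37 C, 5% CO2. High-content imaging; loss of signal versus DMSO control across 7 concentrations.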

[19] = IUF_NPC2-5_cytotoxicity_72hr: Cytotoxicity Assessment at 72 hours in the Leibniz Research Institute for Environmental Medicine (IUF) Neural Progenitor Cell Migration and Differentiation Assay for Cytotoxicity (NPC2-5) (AID 2284306; active = hit-call score of the fitted dose curve at least 0.9, where 1 is the maximum;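 note: LDH release into supernatant measured by resorufin fluorescence marking membrane damage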)
Method in brief: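 Membrane-integrity cytotoxicity at 72 h, read as LDH-driven resorufin fluorescence in supernatant. hNPC spheres from fetal cortex differentiate on coated plates in N2 medium, 37C, 5% CO2; seven serial compound concentrations plus solvent control (DMSO ≤0.1%).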

[20] = IUF_NPC2-5_cytotoxicity_120hr: Cytotoxicity Assessment at 120 hours in the Leibniz Research Institute for Environmental Medicine (IUF) Neural Progenitor Cell Migration and Differentiation Assay (NPC2-5) (AID 2284307; active = hit-call score of the fitted dose curve at least 0.9, where 1 is the maximum)
Method in brief: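 Fluorescence (RFU) from LDH-driven resazurin reduction in medium supernatants measured loss of membrane integrity after 120 h of compound exposure of differentiating primary human neural progenitor spheres on an extracellular matrix.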

[21] = IUF_NPC2-5_cell_number_120hr: Cell Number Assessment at 120 hours in the Leibniz Research Institute for Environmental Medicine (IUF) Neural Progenitor Cell Migration and Differentiation Assay (NPC2-5) (AID 2284308);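 note: count of Hoechst-stained nuclei in migration zone around plated human neural progenitor spheres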
Method in brief: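 Cell number is taken as all Hoechst-positive nuclei detected in the area into which cells migrate out of the sphere, scored at 120 h and referenced to DMSO solvent control, which was kept at no more than 0.1%.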

[22] = IUF_NPC2-5_viability_120hr: Viability Assessment at 120 hours in the Leibniz Research Institute for Environmental Medicine (IUF) Neural Progenitor Cell Migration and Differentiation Assay (NPC2-5) (AID 2284312)
Method in brief: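 Alamar blue resorufin fluorescence read after 5 days of differentiation, with compound present from day 0 and replenished at day 3. Primary hNPC spheres on laminin-coated plates, 37C; seven concentrations plus solvent control, fitted against DMSO.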

[23] = IUF_NPC1_cytotoxicity_72hr: Cytotoxicity Assessment at 72 hours in the Leibniz Research Institute for Environmental Medicine (IUF) Neural Progenitor Cell Proliferation Assay (NPC1) (AID 2284332; active = hit-call score of the fitted dose curve at least 0.9, where 1 is the maximum;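 note: rising LDH signal means more cytotoxicity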)
Method in brief: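 Membrane-integrity loss is scored from LDH released into the medium, detected as resorufin fluorescence, with activity fitted upward relative to baseline. Test material stays on human fetal-derived progenitor spheres for 72 h.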

Brc1ccc(Oc2cc(Br)c(Br)cc2Br)c(Br)c1
outcome [1]: inactive
AC50 [2]: 13.6 µM (active)
outcome [3]: inactive
AC50 [4]: 10 µM (active)
outcome [5]: inactive
AC50 [6]: 13.4 µM (active)
outcome [7]: inactive
outcome [8]: inactive
outcome [9]: inactive
outcome [10]: inactive
outcome [11]: inactive
outcome [12]: inactive
outcome [13]: inactive
outcome [14]: inactive
outcome [15]: inactive
outcome [16]: inactive
outcome [17]: inactive
outcome [18]: inactive
outcome [19]: inactive
outcome [20]: inactive
outcome [21]: inactive
outcome [22]: inactive
outcome [23]: inactive

Source: PubChem BioAssay (EPA / NIEHS)
